In PubChem BioAssay (Tox21) one finds Potency and outcome data, which are given here for six compounds.

SMILES strings stand for the structures. Results filed as inconclusive are left out. The source made the active and inactive calls. Unless noted, the call rests on the fitted dose curve; in most records, active means well fitted curve in the direction sought with a large enough effect in the repeat runs; inconclusive means weak or mixed curves; inactive means no such curve, though single readings can be large; an effect the other way counts as inactive or inconclusive.

A short description of experiment [1]: qHTS assay for small molecules that induce genotoxicity in human embryonic kidney cells expressing luciferase-tagged ATAD5 (AID 651632). Further: nearly all actives have a fitted effect of over 15% in size. The method in brief:
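ATAD5-luc HEK293T, 2,000 cells/well; cpd or DMSO pin-transferred; 16 hr, 37C/5% CO2; Amplite 30 min RT; luminescence.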

A short description of experiment [2]: qHTS assay for small molecule agonists of the p53 signaling pathway - cell viability (AID 651633; calls by dose curve;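 further: p53RE-bla HCT reporter cells with a stable beta-lactamase p53 reporter; series mostly up to about 83 µM; nearly all actives have a fitted effect of over 30% in size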). The method in brief: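 p53RE-bla cells were treated with compound for 16 hours at 37 C. Cytotoxicity was then measured as CellTiter-Glo luminescence after 30 min at room temperature.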
Experiment [3] in a line: qHTS assay for small molecule disruptors of the mitochondrial membrane potential - cell viability (AID 720634; calls by dose curve;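 further: human HepG2 liver cancer cells; series mostly up to about 83 µM; nearly all actives have a fitted effect of over 20% in size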). The method in brief: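 Cells: HepG2, 2,000/well, attached overnight. Compound 1 hr, 37 C/5% CO2. +m-MPI dye, +CellTiter-Glo 30 min RT. Readout: luminescence (ATP).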
In general terms: Quantitative high-throughput screening tests each substance at several concentrations.

Experiment [4] can be described thus: qHTS assay to test for compound auto fluorescence at 535 nm (green) in HepG2 cells (AID 720675).
Experiment [5] is described as follows: qHTS assay to test for compound auto fluorescence at 460 nm (blue) in HEK293 cells (AID 720678). Further: potency means the concentration at half of the fitted maximal effect. The method in brief: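 Cells were seeded and left to adhere for 4-5 hr at 37C. Compounds were then pin-transferred. After an overnight incubation at 37C under 5% CO2, intrinsic fluorescence at 405/460 nm was measured and referenced to triamterene.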
Experiment [6] is described as follows: qHTS assay to test for compound auto fluorescence at 590 nm (red) in HEK293 cells (AID 720679). The method in brief: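 Each well held 2,000 HEK293 cells in medium containing 10% dialyzed FBS. Following 4-5 hr attachment at 37C, 23 nL test compound or DMSO was added; plates sat overnight, and red fluorescence (540/590nm) was recorded.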
A short description of experiment [7]: qHTS assay to test for compound auto fluorescence at 460 nm (blue) in HEK293 cell free culture (AID 720681). Further: potency means the concentration at half of the fitted maximal effect. The method in brief: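 Compounds were added to cell-free DMEM with 10% FBS and fluorescence read directly. The blue channel used 405 nm excitation and 460 nm emission, with triamterene as the reference fluorophore.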
Experiment [8] can be described thus: qHTS assay to test for compound auto fluorescence at 535 nm (green) in HEK293 cell free culture (AID 720682). The method in brief:
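Green-label autofluorescence (485 nm excitation, 535 nm emission) measured on compound added to cell-free culture medium (DMEM, 10% FBS). Output is expressed relative to fluorescein.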

Experiment [9] in a line: qHTS assay to test for compound auto fluorescence at 590 nm (red) in HepG2 cell free culture (AID 720684). The method in brief:
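Compound was pinned into wells holding MEM with 10% FBS and no cells, and red fluorescence was read at Ex/Em 540/590 nm. Signal is expressed as auto fluorescence equivalency relative to Rose Bengal sodium.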

The nature of experiment [10]: qHTS assay to test for compound auto fluorescence at 460 nm (blue) in HepG2 cell free culture (AID 720685). Further: potency means the concentration at half of the fitted maximal effect. The method in brief:
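Compound (23 nL) or DMSO pinned into cell-free MEM with 10% FBS; blue fluorescence read at 405/460 nm excitation/emission, expressed as auto-fluorescence equivalency to triamterene.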

A short description of experiment [11]: qHTS assay to test for compound auto fluorescence at 535 nm (green) in HepG2 cell free culture (AID 720686).
Experiment [12] is described as follows: qHTS assay to test for compound auto fluorescence at 460 nm (blue) in HepG2 cells (AID 720687). Further: potency means the concentration at half of the fitted maximal effect. The method in brief: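 HepG2 cells in MEM with 10% FBS, attached overnight at 37 C, were exposed to compound or DMSO for 1 hr at 37 C, 5% CO2. Blue fluorescence was read at 405/460 nm, with triamterene as reference fluorophore.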
Experiment [13] can be described thus: qHTS assay for identifying genotoxic compounds that show differential cytotoxicity against isogenic chicken DT40 cell lines with known DNA damage response pathways - wild type cell line (AID 743012). Further: nearly all actives have a fitted effect of over 60% in size. Further: potency means the concentration at half of the fitted maximal effect. The method in brief: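 Wild type DT40, 300 cells/well, ~0.5 h settle at 37 C/5% CO2; compounds in DMSO added by pintool; 40 h at 37 C/5% CO2; CellTiter-Glo, 30 min RT; luminescence.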

The nature of experiment [14]: qHTS assay for identifying genotoxic compounds that show differential cytotoxicity against isogenic chicken DT40 cell lines with known DNA damage response pathways - Rad54/Ku70 mutant cell line (AID 743015). Further: nearly all actives have a fitted effect of over 60% in size. Further: potency means the concentration at half of the fitted maximal effect.
A short description of experiment [15]: qHTS assay to identify small molecule antagonists of the androgen receptor (AR) signaling pathway - cell viability counter screen (AID 743033; further: nearly all actives have a fitted effect of over 45% in size).
The nature of experiment [16]: qHTS assay to identify small molecule antagonists of the estrogen receptor alpha (ER-alpha) signaling pathway - cell viability counter screen (AID 743074; calls by dose curve;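 further: HEK293 cells carrying ER-alpha-UAS-bla reporter stimulated with 17beta-estradiol; nearly all actives have a fitted effect of over 45% in size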).
A further experiment addresses Aromatase (Homo sapiens) (UniProt P11511). Put plainly: qHTS assay to identify aromatase inhibitors (AID 743083). Further: series mostly up to about 70 µM; nearly all actives have a fitted effect of over 55% in size.
Experiment [17] can be described thus: qHTS assay to identify aromatase inhibitors - cell viability counter screen (AID 743084).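 Further: cells stimulated with testosterone during compound exposure; nearly all actives have a fitted effect of over 55% in size.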
For experiment [18], the target named is Aryl hydrocarbon receptor (Homo sapiens) (UniProt P35869). Put plainly: qHTS assay to identify small molecule that activate the aryl hydrocarbon receptor (AhR) signaling pathway (AID 743085). Further: nearly all actives have a fitted effect of over 15% in size. Further: potency means the concentration at half of the fitted maximal effect. The method in brief:
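HepG2 cells stably carrying a 20-DRE firefly luciferase reporter (HG2L7.5c1) treated with compound for 24 hr at 37C. Luciferase read by ONE-Glo luminescence, with CellTiter-Fluor viability read first.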

Experiment [19] in a line: qHTS assay to identify small molecule antagonists of the androgen receptor (AR) signaling pathway using the MDA cell line - cell viability counter screen (AID 743041; further: nearly all actives have a fitted effect of over 45% in size). The method in brief: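 MDA-kb2 AR-luc cells (MMTV-luciferase, AR/GR responsive) treated with compounds plus R1881 agonist for 16 h at 37C. CellTiter-Fluor added at 15.5 h; fluorescence read after 30 min in the same wells.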
Tags describe the fitted curve by direction and shape or compound fluorescence and quenching.

Chain of Aryl hydrocarbon receptor (Homo sapiens) (P35869 whole entry, looked up): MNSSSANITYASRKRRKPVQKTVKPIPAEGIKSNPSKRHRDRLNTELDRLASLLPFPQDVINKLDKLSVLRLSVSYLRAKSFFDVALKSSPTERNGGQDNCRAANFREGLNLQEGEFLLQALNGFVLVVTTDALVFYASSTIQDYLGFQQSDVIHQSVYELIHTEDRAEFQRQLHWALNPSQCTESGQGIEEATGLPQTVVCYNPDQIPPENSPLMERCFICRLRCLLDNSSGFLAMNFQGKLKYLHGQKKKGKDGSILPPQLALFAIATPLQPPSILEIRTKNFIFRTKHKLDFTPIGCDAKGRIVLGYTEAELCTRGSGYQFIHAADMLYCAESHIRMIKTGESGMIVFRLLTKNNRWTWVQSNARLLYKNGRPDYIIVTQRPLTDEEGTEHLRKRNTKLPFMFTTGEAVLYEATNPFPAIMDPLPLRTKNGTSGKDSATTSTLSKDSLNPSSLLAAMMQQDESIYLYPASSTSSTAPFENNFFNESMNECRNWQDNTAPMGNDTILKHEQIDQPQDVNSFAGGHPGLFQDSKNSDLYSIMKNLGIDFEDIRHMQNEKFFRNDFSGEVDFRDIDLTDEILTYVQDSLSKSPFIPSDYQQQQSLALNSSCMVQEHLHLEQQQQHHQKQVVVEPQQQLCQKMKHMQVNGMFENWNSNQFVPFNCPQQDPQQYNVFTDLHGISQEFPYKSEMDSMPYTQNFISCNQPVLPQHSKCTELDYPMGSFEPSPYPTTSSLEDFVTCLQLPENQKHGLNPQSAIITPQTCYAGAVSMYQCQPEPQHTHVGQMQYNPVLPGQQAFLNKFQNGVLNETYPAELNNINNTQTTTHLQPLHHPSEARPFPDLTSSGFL
Chain of Aromatase (Homo sapiens) (P11511 whole entry, looked up): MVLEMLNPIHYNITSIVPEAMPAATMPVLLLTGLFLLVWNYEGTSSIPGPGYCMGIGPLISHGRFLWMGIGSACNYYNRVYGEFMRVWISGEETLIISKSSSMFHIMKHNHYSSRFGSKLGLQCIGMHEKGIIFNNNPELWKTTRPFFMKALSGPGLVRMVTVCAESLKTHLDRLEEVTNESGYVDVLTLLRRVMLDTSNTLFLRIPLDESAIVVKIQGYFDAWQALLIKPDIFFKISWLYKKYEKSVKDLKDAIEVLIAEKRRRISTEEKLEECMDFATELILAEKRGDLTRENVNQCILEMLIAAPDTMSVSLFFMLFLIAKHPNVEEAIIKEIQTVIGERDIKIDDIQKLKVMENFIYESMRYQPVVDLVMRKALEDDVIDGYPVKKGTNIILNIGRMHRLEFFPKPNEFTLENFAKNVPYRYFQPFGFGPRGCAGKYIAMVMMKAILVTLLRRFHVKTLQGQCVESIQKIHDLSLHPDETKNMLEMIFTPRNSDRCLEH

With `C[C@@H](Cc1ccccc1)NCCC(c1ccccc1)c1ccccc1`, the Potency result in [1], in experiment [2], in experiment [3], in experiment [4], in [5] and in [7] was “inactive” throughout. For the same compound, the Potency result in [8], in experiment [10], in experiment [11], in experiment [12], in experiment [15] and in [16] was “inactive” in each case. Besides, the Potency entry (in the experiment with Aromatase (Homo sapiens); in experiment [17]; in [18]) was “inactive” each time. Moreover, the outcome in experiment [6] and in experiment [9] was inactive. Further, the Potency in experiment [13] is 3.59 µM (active); in [14], 7.17 µM (active).
On to `C[C@H]1[C@H]2Cc3ccc(O)cc3[C@]1(C)CCN2CCc1ccccc1`, for which the Potency entry in experiment [1], in experiment [2], in experiment [3], in [4], in [5] and in [7] was “inactive” throughout. The Potency result (in experiment [10]; in experiment [11]; in experiment [12]; in experiment [15]; in experiment [16]; in the experiment with Aromatase (Homo sapiens)) was “inactive” each time. Also, the Potency entry in experiment [17] is “inactive”. The result in experiment [6] and in experiment [9] was inactive. Also, the results for the Potency in experiment [13], in [14] and in experiment [18] were 6.8 µM (active), 17.1 µM (active) and 12.1 µM (active), respectively.
As to `O=c1ccc2cc(O[C@@H]3O[C@H](CO)[C@@H](O)[C@H](O)[C@H]3O)c(O)cc2o1`, the Potency entry in experiment [1], in experiment [2], in experiment [3], in experiment [4], in experiment [8] and in experiment [11] was “inactive” throughout. Also, the Potency result (in experiment [13]; in experiment [14]; in experiment [15]; in experiment [16]; with Aromatase (Homo sapiens); in experiment [18]) was “inactive” in each case. Moreover, the Potency in experiment [5] was 10 µM [fluorescent] (active); in experiment [7] it was 8.91 µM (active); in experiment [10], 8.91 µM [fluorescent] (active); in experiment [12] it was 10 µM [fluorescent] (active). Besides, the result in experiment [6] and in [9] was inactive.
In the case of `CCCCNC(C)(C)[P+](=O)O`, the Potency result in experiment [1], in [2], in [3], in [4], in experiment [5] and in experiment [7] was “inactive” each time. The Potency result in experiment [10], in experiment [11], in experiment [12], in experiment [13], in [14] and in [15] was “inactive” in each case. The Potency entry (in experiment [19]; in the experiment with Aromatase (Homo sapiens); in experiment [17]; in [18]) was “inactive” in each case. The call in [6] and in experiment [9] was inactive.
`CNC(C)CC1CCCCC1` (stereo not drawn): the Potency entry in [1], in [2], in experiment [3], in [4], in experiment [5] and in experiment [7] was “inactive” each time. Further, the Potency result in experiment [8], in [10], in experiment [11], in experiment [12], in [19] and in experiment [16] was “inactive” throughout. The Potency result (with Aromatase (Homo sapiens); in experiment [17]; in experiment [18]) was “inactive” each time. For the same compound, the call in experiment [6] and in experiment [9] was inactive.
`C[C@@H]1[C@@H]2Cc3ccc(O)cc3[C@@]1(C)CCN2CCc1ccccc1`: the Potency result in [1], in experiment [2], in [3], in experiment [4], in experiment [5] and in [7] was “inactive” throughout. Moreover, the Potency result (in experiment [8]; in [10]; in [11]; in experiment [12]; in [16]; in the experiment with Aromatase (Homo sapiens)) was “inactive” throughout. The Potency result in [17] is “inactive”. The outcome in experiment [6] and in experiment [9] was inactive. For the same compound, the Potency in experiment [13] was 3.81 µM (active); in experiment [14] it was 7.6 µM (active); in [18], 8.53 µM (active).
